Out of some 360,000 compounds screened, about 2,800 (0.78%) were called active. This is one part of a sample in which actives are shown more often than they occur. No stated cut-off is given here; in the data, active means inhibition above about 26%; inactive means the rest.

Here are results for 81 compounds from PubChem BioAssay AID602399 (Sanford-Burnham Center for Chemical Genomics, 2012).

This assay has as its system Nicotinate-nucleotide adenylyltransferase NadD (Staphylococcus aureus N315). Put plainly: inhibitors of S. aureus NadD, primary screen, biochemical, colorimetric, uHTS (AID 602399). Particulars: purified NadD enzyme, colorimetric absorbance read-out; at 20 µM; active compounds read high.
For the compound `Cc1cccc(C(=O)Nc2ccc(C(=O)/C=C/c3cccs3)cc2)c1`, the inhibition – broadly, the drop in the measured response relative to a control, in per cent – is 18.5% (inactive).

Regarding `C/C(=N\NC(=O)CSc1nc2ccccc2c(=O)n1-c1ccccc1C)c1cccs1`, the inhibition was 2.02% (inactive).

For `COc1ccc(C)cc1NC(=O)c1ccc(-c2ccc(C(C)=O)cc2)o1`, the inhibition was -8.65% (inactive).

On to `CN(C)c1nc(=Nc2cccc(Cl)c2)ss1`, for which the inhibition is 3.08% (inactive).

For `O=C1CCCN1C(=O)COc1ccc([N+](=O)[O-])cc1`, the inhibition is 0.0869% (inactive).

Take `O=C(CNC(=O)c1cccs1)N/N=C/c1cccc(Br)c1`: the inhibition was -5.24% (inactive).

Consider `CCN(CC)C(=O)c1nc[nH]c1C(=O)N(C)Cc1ccccc1`, for which the inhibition is -5.16% (inactive).

On to `Cc1ccc(Nc2nc(-c3sc(NC(=O)c4ccccc4)nc3C)cs2)cc1`, for which the inhibition was 36.9% (active).

With `COc1cc(/C=C2\SC(=S)N(Nc3ncc(C(F)(F)F)cc3Cl)C2=O)cc(OC)c1OC`, the inhibition is 31.2% (active).

With `Cc1csc(NC(=O)CSc2ccc(-c3ccc(F)cc3)nn2)n1`, the inhibition is 0.514% (inactive).

`CCCCC[C@H](C)N1C[C@@H](COCc2ccccc2)Oc2cc(N3CCC[C@@H]3CO)ccc2S1(=O)=O`: the inhibition was 1.75% (inactive).

Consider `COc1cccc(-c2nn(-c3ccccc3)cc2/C=C(\C#N)C(=O)NCCCn2ccnc2)c1`, for which the inhibition was 29.3% (active).

`Cc1c(CCC(=O)N[C@@H](CC(C)C)C(=O)O)c(=O)oc2c(C)c3oc4c(c3cc12)CCCC4`: the inhibition is -0.714% (inactive).

Regarding `O=C(c1ccc(CS(=O)(=O)c2ccccc2)o1)N1CCN(c2ccccc2)CC1`, the inhibition was 1.5% (inactive).

Regarding `Cc1ccc(-c2cc(C(=O)N/N=C/C=C/c3ccco3)c3ccccc3n2)cc1C`, the inhibition is 53% (active).

`CC(=O)Nc1cccc(C(=O)OCC(=O)c2ccc3c(c2)OCO3)c1`: the inhibition was -7.21% (inactive).

For `O=C1N(c2ccccc2)C(=Nc2ccccc2)SC12CC2`, the inhibition is -4.95% (inactive).

Regarding `Cc1cc(C)cc(N(CC(=O)Nc2c(C)n(C)n(-c3ccccc3)c2=O)S(C)(=O)=O)c1`, the inhibition was 0.515% (inactive).

Turning to `CC(=O)C1=C(C)NC(C)=C(C(C)=O)C1c1cn(-c2ccccc2)nc1-c1cccs1`, the inhibition was 11.6% (inactive).

With `CCC(C(=O)OC)n1cnc2c(oc3ccccc32)c1=O` (stereo unspecified), the inhibition is -0.579% (inactive).

For `COc1cc(CNC2CCCC2)c(Br)cc1OCc1ccccc1`, the inhibition was -2.14% (inactive).

On to `CC(NC(=S)Nc1ccc(S(N)(=O)=O)cc1)c1ccc2c(c1)OCO2` (stereo unspecified), for which the inhibition was -0.72% (inactive).

As for `Clc1ccc(C2=CSC3=Nc4cccc5cccc(c45)N23)cc1`, the inhibition was 46.9% (active).

As to `c1ccc2c(c1)OC1OC2Oc2ccccc21`, the inhibition is -4.86% (inactive).

`CN1CCN(C(=O)/C(=C\c2ccc3c(c2)OCO3)NC(=O)c2cccs2)CC1`: the inhibition was -6.87% (inactive).

As for `COc1ccc(Cc2nc3ccc(C(=O)NCC4CCOCC4)cc3o2)cc1OC`, the inhibition is 0% (inactive).

With `Cc1ccc(NC2CCCN(C(=O)CCC3(C)CC3)C2)cc1C` (stereo unspecified), the inhibition is -4.9% (inactive).

As to `Cc1ccc2nc(/C(C#N)=C\c3ccc(OC(=O)c4cccs4)cc3)[nH]c2c1`, the inhibition is 40.4% (active).

For the compound `CCC/C=C(\CCC)C(NC(=O)Cc1ccccc1)c1ccc(C(=O)OC)cc1` (stereo unspecified), the inhibition is 10.4% (inactive).

For `CC1CCN(C(=S)NC2CC3CCC2C3)CC1` (stereo unspecified), the inhibition is 1.51% (inactive).

Consider `CN(CC(=O)NCc1ccc2c(c1)OCO2)CC(=O)Nc1ccc(F)c(F)c1F`, for which the inhibition was -3.42% (inactive).

For the compound `CN(C)c1ccnc(Oc2ccc(F)cc2)c1C#N`, the inhibition is 0.732% (inactive).

With `CCn1c(SCC(=O)N/N=C/C=C/c2ccccc2[N+](=O)[O-])nnc1-c1ccccc1`, the inhibition was 5.92% (inactive).

For the compound `CCCCc1ccc(NC(=S)N2CCCC(CO)C2)cc1` (stereo unspecified), the inhibition was -0.962% (inactive).

For `CCn1cc(CN2CCN(CC(C)(C)C)C(CCO)C2)c2ccccc21` (stereo unspecified), the inhibition is -1.34% (inactive).

As to `CC(NC(=O)C(=O)N/N=C/c1ccc(Cl)cc1)c1ccccc1` (stereo unspecified), the inhibition is -0.376% (inactive).

As to `N#CCC(=O)Nc1ccc(C(=O)OCC(=O)Nc2sc3c(c2C#N)CCCC3)cc1`, the inhibition is 32.6% (active).

With `Cc1ccc(-c2ccc(/C=C(\C#N)C(N)=S)o2)c([N+](=O)[O-])c1`, the inhibition is -3.57% (inactive).

As to `CN(C)c1ccc(-n2cccc2/C=N/n2cnnc2)cc1`, the inhibition was -0.713% (inactive).

In the case of `COc1cc(-c2nnn(CC(=O)NCc3ccccc3)n2)cc(OC)c1OC`, the inhibition is 1.36% (inactive).

For `CC1Cc2[nH][nH]c(=O)c2C(C2CC2)O1` (stereo unspecified), the inhibition was -3.07% (inactive).

Regarding `Cc1cccc(NC(=O)CN2CCN(C(=O)C3CCN(C(=O)/C=C/c4ccccc4)CC3)CC2)c1C`, the inhibition was 5.55% (inactive).

On to `COC(=O)c1ccccc1NC(=O)C1CCN(C(=O)N2CCOc3ccccc32)CC1`, for which the inhibition was -4.87% (inactive).

As for `O=C(O)CC/C(=C\c1cc2c(cc1Br)OCO2)c1nc2ccccc2s1`, the inhibition is 7.94% (inactive).

For the compound `C#CCOCCOCCOCCNc1nc(N2CCN(C(=O)C([C@@H](C)O)n3cc([C@@H](N)CCCCN)nn3)CC2)nc(N2CCN(C(=O)[C@H](CCCCN)n3cc(CN)nn3)CC2)n1` (stereo partly specified), the inhibition is -6.21% (inactive).

As to `CCc1ccc(-n2c(=S)sc3c(=O)n(-c4ccccc4OC)c(=S)[nH]c32)cc1`, the inhibition is 26.4% (active).

Consider `O=Nc1c(O)cc(O)c2ccccc12`, for which the inhibition was -0.774% (inactive).

For `CC(=O)c1c(C)[nH]c(C(=O)OCC(=O)Nc2sc3c(c2C#N)CCCC3)c1C`, the inhibition was 6.3% (inactive).

For `O=C(CSc1nnc(-c2cnccn2)n1Cc1ccco1)c1ccc(Cl)c(Cl)c1`, the inhibition is 10.3% (inactive).

In the case of `CCc1ccc(C(=O)OCC(=O)NCC(F)(F)F)cc1`, the inhibition is -0.578% (inactive).

Take `COc1ccc(C(=O)Nc2cccc(/C=C(/CCC(=O)O)c3nc4ccccc4s3)c2)cc1`: the inhibition was 35.2% (active).

With `CC(C)Oc1ccc(/C=C(\NC(=O)/C=C/c2ccco2)C(=O)NCCc2nc3ccccc3[nH]2)cc1`, the inhibition was 40.3% (active).

`CC(Sc1nncn1C)C(=O)NCCC1=CCCCC1` (stereo unspecified): the inhibition is -5.51% (inactive).

In the case of `C[C@@H]1CN([C@H](C)CO)C(=O)CCCn2nncc2CO[C@@H]1CN(C)S(=O)(=O)c1cccc(C#N)c1`, the inhibition was 4.94% (inactive).

In the case of `CC1=CC2=NC(=O)/C(=C/c3coc4ccccc4c3=O)C(=N)N2O1`, the inhibition was -6.03% (inactive).

Take `Cc1c(OC(C)C(=O)N[C@@H](Cc2ccccc2)C(=O)O)ccc2c3c(c(=O)oc12)CCCC3` (stereo partly specified): the inhibition is 3.9% (inactive).

As for `COc1ccc(NS(=O)(=O)c2cc(NC(=O)CC(=O)c3ccc([N+](=O)[O-])cc3)ccc2C)cc1`, the inhibition is 44.2% (active).

For the compound `CCC(C)Cn1c(O)cc2nn(-c3nc4ccccc4s3)c(=O)c-2c1C` (stereo unspecified), the inhibition is 81.3% (active).

Turning to `CCCCCCc1cc2cc(-c3nnc(-c4ccccc4)o3)c(=O)oc2cc1O`, the inhibition was 87.5% (active).

As for `Clc1cccc(-c2nc3nc4ccccc4nc3n2Cc2ccco2)c1`, the inhibition was -0.737% (inactive).

On to `Cc1ccc(N2CCN(c3ccc([N+](=O)[O-])cn3)CC2)c(C)c1`, for which the inhibition was 1.39% (inactive).

On to `O=C(COc1ccc(/C=N/NC(=O)c2ccc(O)cc2)cc1)Nc1ccc([N+](=O)[O-])cc1`, for which the inhibition is 71.1% (active).

In the case of `Cc1cc(C=O)c(C)n1-c1ccc(NC2CCCCC2)c([N+](=O)[O-])c1`, the inhibition is 0.0872% (inactive).

On to `CCn1c(SCC(=O)Nc2ccc(S(=O)(=O)Nc3onc(C)c3C)cc2)nnc1-c1ccccc1`, for which the inhibition was 7.88% (inactive).

Consider `COc1ccc(NS(=O)(=O)c2ccc(NC(=O)C(C)(C(F)(F)F)C(F)(F)F)cc2)nn1`, for which the inhibition is 8.48% (inactive).

`CC(C)NC(=O)NC(=O)COC(=O)c1ccc(NC(=O)CC#N)cc1`: the inhibition was 0.78% (inactive).

For `O=C(CCc1ccccc1Cl)Nc1ccc(S(=O)(=O)Nc2nccs2)cc1`, the inhibition is -3.71% (inactive).

In the case of `Cc1cc(C)c(-c2csc(NC(=O)CCCc3nc4ccccc4c(=O)[nH]3)n2)c(C)c1`, the inhibition is 21.6% (inactive).

`Cc1ccc(/C=C/C(=O)Nc2ccc([N+](=O)[O-])c(NC(=O)/C=C/c3ccc(C)o3)c2)o1`: the inhibition was 47.9% (active).

Take `O=C(Nc1ccc(Br)cn1)C1CCN(S(=O)(=O)c2cccs2)CC1`: the inhibition is -7.26% (inactive).

`Cc1ccc(Cl)cc1NC(=O)C1CCN(S(C)(=O)=O)CC1`: the inhibition is -1.83% (inactive).

As to `COc1ccc(NC(=O)COc2ccc(C(=O)c3ccc(F)cc3)cc2)cc1S(N)(=O)=O`, the inhibition was 7.92% (inactive).

As for `N#Cc1c(NC(=O)CCCl)sc2c1CCCCC2`, the inhibition is -2.84% (inactive).

`Cc1ccc(C(=O)NNC(=O)c2cc3cc4ccccc4nc3s2)cc1`: the inhibition was 31.4% (active).

In the case of `COc1ccc(NC(=O)C2CCC(CNc3c(N4CCCCC4)c(=O)c3=O)CC2)c(OC)c1` (stereo unspecified), the inhibition is 1.77% (inactive).

For the compound `CC(=O)c1cccc(OCc2cc(C(=O)NC(C)Cc3cccnc3)no2)c1` (stereo unspecified), the inhibition was -5.35% (inactive).

With `CC(=O)C1=C(C)NC2=C(C(=O)CC(C)(C)C2)C1C` (stereo unspecified), the inhibition was -0.177% (inactive).

For the compound `COc1ccc(CN2CCn3ncc(C(=O)Nc4ccc(Cl)cc4Cl)c3C2=O)cc1`, the inhibition is -3.68% (inactive).

`CC(CCN1CCN=C1N(C)C)c1ccccc1` (stereo unspecified): the inhibition was -0.906% (inactive).

With `O=C(NCc1cccnc1)c1cnc2ccccc2n1`, the inhibition is 1.99% (inactive).

As for `CN1/C(=c2/s/c(=C3/C(=O)N(c4ccccc4)NC3=Nc3ccccc3)n(C)c2=O)C(C)(C)c2ccccc21`, the inhibition was 57.3% (active).
